# Laboratory results reported in ChEMBL document CHEMBL4888484, “Replenishing the malaria drug discovery pipeline: Screening and hit evaluation of the MMV Hit Generation Library 1 (HGL1) against asexual blood stage Plasmodium falciparum ,using a nano luciferase reporter read-out” (2022).
# Screen size: about 4,800 compounds; about 420 (8.8%) showed an effect of 50% or more. What follows is part of a selection rich in strong results, with near analogues and random picks from the rest.
# System: Plasmodium falciparum
# Assay: Confirmatory screen in NF54 nanoGlo assay, in single point, at 2uM, 72h
# Type: functional, Erythrocyte
# Conditions: timepoint 72 hour
row,SMILES,% Inhibition
1,O=C(Nc1ccccc1)c1ccc2c(c1)C(=O)N(CCc1ccccc1)C2=O,-9%
2,CC[C@@H](CO)NCc1cccc(OC)c1OCC(=O)NC(C)(C)C,-8%
3,CCc1nc(C)nc(N2CCN(C[C@H](O)COc3ccccc3C)CC2)c1Cc1cccc(C)c1,7%
4,O=C(O)[C@H]1CC(=O)N(c2ccc3nc(-c4cccc(F)c4)oc3c2)C1,-6%
5,O=C(Cn1c(=O)n(Cc2nc(-c3ccccc3)no2)c(=O)c2ccccc21)Nc1cccc(Cl)c1,5%
6,COC(=O)C1(CNC(=O)C2CCC2)CCCCC1,1%
7,N#Cc1nc(COc2cccc(Cl)c2)oc1NC[C@H]1CCCO1,-1%
8,CC(C)c1cc(CN(Cc2cc(C(C)C)c(O)c(C(C)C)c2)C2CCCCC2)cc(C(C)C)c1O,96%
9,O=C(NC1CCN(Cc2ccccc2)CC1)c1cnn2c(-c3ccc4c(c3)OCO4)ccnc12,3%
10,Cc1cnc(-n2cnnc2)c(-c2ccc(S(C)(=O)=O)cc2)c1,-3%
11,CC[n+]1c(C)sc2cc(-c3ccccc3)sc21,-15%
12,O=C(NC1CCN(Cc2ccco2)CC1)c1ccco1,-9%
13,Cc1nc2sc(C(=O)Nc3ccc4ccccc4c3)c(N)c2c(C)c1C,2%
14,CCCCn1nc(NC(=O)c2cc(C3CC3)[nH]n2)cc1C,-2%
15,CC1(C)C[C@@H](NC(=O)COc2ccc(CO)cc2)CCO1,-1%
16,CCCCC12CN(S(=O)(=O)c3ccccc3)CC(C)(CN(S(=O)(=O)c3ccccc3)C1)C2=O,-5%
17,O=C(Cc1ncc(C(F)(F)F)cc1Cl)c1ccc(Cl)cc1Cl,-6%
18,CC[C@H]1Cn2c(C(=O)N3CCN(C(=O)c4ccco4)CC3)cc3c(Cl)ccc(c32)O1,-17%
19,COc1ccc(-c2c(C(F)(F)F)n[nH]c2-c2ccc(OCc3ccccc3F)cc2O)cc1,90%
20,c1ccc2c[n+](Cc3ccc4ccccc4n3)ccc2c1,50%
21,O=C(c1ccnn1C(F)F)N1N=CC[C@]1(O)C(F)(F)F,-5%
22,CNc1nc(Nc2ccc3c(c2)OCCO3)nc2ccccc12,95%
23,COc1ccc(CC2C(O)C(Cc3ccc(OC)cc3)C3CCC2N3C)cc1 (centres undefined),7%
24,C[C@@H](CCc1ccccc1)NC(=O)c1cnn2c3c(cnc12)CCCC3,-8%
25,Cc1ccc(-c2nc3ncccn3c2Nc2ccc3c(c2)OCCO3)o1,-8%

row,SMILES,% Inhibition
1,CCOc1cccc(-c2ccc3nc(-c4cccc(OC)c4)c(CCC(=O)NCCN4CCCC4)n3c2)c1,61%
2,Cc1ccc(Cn2c(=O)c(N3CCC[C@H](C(=O)NCc4ccccc4F)C3)nc3ccccc32)cc1,-4%
3,Cc1nn(C)cc1S(=O)(=O)N1CCC[C@@H]1CCc1ccccn1,-12%
4,Cc1sc2nc(-c3ccccn3)nc(NCC(=O)N3CCC(O)CC3)c2c1-c1ccccc1,23%
5,COc1ccnc(NCc2ccc(N3CCOCC3)cc2)n1,-3%
6,Cc1nnc2ccc(S(=O)(=O)Nc3cc(F)cc(F)c3)cn12,-4%
7,CC(C)Cn1c(C(F)(F)F)cnc1N,3%
8,Cc1cncc(C(=O)N2CC(n3cnnc3C)C2)c1,-19%
9,CCc1n[nH]c(=O)c(C(=O)Nc2cnc3[nH]nc(C)c3c2)c1CC,-1%
10,Cc1c(C2CC2)n[nH]c1NC(=O)C1CC1c1ccccc1 (centres undefined),-1%
11,Cc1ccc(N2CCN(S(=O)(=O)c3ccccc3)[C@@H](C)C2=O)cc1F,-5%
12,Cc1cc(-c2nnc3n2CC(C)(C)CC3)c(C)o1,2%
13,COc1ccccc1CNC(=O)c1cn(CC2(O)CCN(Cc3ccccc3)CC2)nn1,-3%
14,Cc1ccc(S(=O)(=O)N2CCN(S(C)(=O)=O)C2)cc1,0%
15,Cc1cc(NC(=O)C(=O)Nc2cnn(CCC(C)C)c2C)n(C)n1,-7%
16,Cc1cccc(C(=O)ON2C(=O)CCC2=O)c1,-11%
17,Cc1cc(C(=O)NCCCN2CCCC2=O)nn1C(F)F,-13%
18,CC(C)n1nccc1N1C(=O)N[C@@H](CC(F)(F)F)C1=O,0%
19,COc1ccc(-c2nccn3cc(C(=O)N4CCN(c5cccc(OC)c5)CC4)nc23)cc1,-6%
20,CC(C)C1(CNC(=O)C(=O)c2cc(S(N)(=O)=O)cn2C)CC1,-3%
21,CC(C)c1ccc2ncnc(N[C@H]3CCc4[nH]cnc4C3)c2c1,97%
22,CN(Cc1ccc(F)c(F)c1)S(=O)(=O)C[C@H]1CCN(C(=O)OCc2ccccc2)C1,-10%
23,Cc1ccc(Cl)c(OCn2ccc(C(=O)Nc3ccc(Br)cn3)n2)c1,-16%
24,Cc1c(NC(=O)CC(C)(C)CC(=O)N2CCN(c3ccccc3F)CC2)c(=O)n(-c2ccccc2)n1C,2%
25,CCOc1ccc(Nc2c3ccccc3nc3ccccc23)cc1,86%

row,SMILES,% Inhibition
1,Cc1c(C(=O)N2CCCCC2)cccc1N1CCNC1=O,-15%
2,Cc1cnccc1NCCNCc1cccc(O)c1Cl,88%
3,CC(C)(C)[C@H]1CCc2c(sc(NC(=O)C3(F)C(F)(F)C(F)(F)C(F)(F)C(F)(F)C3(F)F)c2C#N)C1,50%
4,CCOCCCNC(=O)c1ccc(-c2ccc3c(c2)CCN3C(C)=O)cc1,-2%
5,CC(C)N1CCO[C@H](C(=O)Nc2c[nH]nc2-c2ccccc2)C1,-5%
6,O=C(Oc1cccc2cccnc12)c1ccc(-c2ccccc2)cc1,2%
7,N#Cc1cc(N2CCc3ccccc3C2)nc2ccccc12,2%
8,CC(C)(C)c1ccc(-c2cc(C[C@H]3CNCC[C@H]3CC(=O)NCCN3CCOCC3)no2)cc1,9%
9,CN(C)c1ccc(-c2nc([C@H]3CCOC3)cs2)cc1,6%
10,O=C(CCC1CCCC1)N1CCC(N2CCCCCC2)CC1,6%
11,Cc1cc(NC(=O)c2ccccn2)n(-c2nc3ccccc3o2)n1,88%
12,CC(C)n1[nH]c(=O)c2c(C3CCCCC3)c3sc(=O)[nH]c3nc21,-3%
13,Cn1n[n+](CCCCC(Cl)(Cl)Cl)c2ccccc21,53%
14,CC(C)(CNC(=O)[C@](C)(N)c1ccccc1)C(=O)O,-11%
15,CC(C)C(=O)NCC(=O)Nc1ccc(C(F)(F)F)cc1,-15%
16,CC(C)(NCc1ccccc1Cl)C(=O)O,4%
17,COc1cc(N)ccc1OCC(F)F,2%
18,CC(=O)Nc1ccc(NC(=O)CCC(C)C)cc1,-9%
19,O=C(N1CCCN(c2nc3ccccc3nc2-c2ccccc2)CC1)C(Cl)(Cl)Cl,46%
20,COc1ccc(CN2CCC(C(=O)NCCCN3CCOCC3)CC2)c(OC)c1,4%
21,CC[C@H]1C[C@@H]1CNC(=O)c1cccc(NC(=O)c2ccco2)c1,-7%
22,Cc1cc(C(=O)Nc2cc(Br)c(=O)n(C)c2)no1,-14%
23,COC(=O)c1ccccc1NC(=O)NCCn1nnc2cc(S(=O)(=O)N(C)C)ccc21,55%
24,CCOC(=O)COc1cc(N)c(F)cc1Cl,-10%
25,O=C(c1c(F)cccc1F)N1C[C@@H]2CCCN2c2ccc(C(F)(F)F)cc21,-13%

row,SMILES,% Inhibition
1,CN1CCN(C(=O)[C@H](C(=O)c2ccccc2)n2cc(Cl)ccc2=O)CC1,-9%
2,Cc1ccc(C)c(S(=O)(=O)NCCNc2ccc(Nc3ccncc3)nn2)c1,28%
3,C#Cc1cc(C(F)(F)F)cc(C#N)c1N,5%
4,O=S(=O)(c1ccc(F)cc1)n1ccc(-c2cccc(OCc3ccc(Cl)cc3Cl)c2)n1,-4%
5,COc1ccc(-c2cn(-c3ccc(OC)cc3)c(N)c2C#N)cc1,-7%
6,Cc1ccc([C@@H]2c3cccn3CCCN2Cc2cccs2)cc1C,10%
7,O=C(NCc1ccco1)[C@H]1CCCN(c2nc3ccccc3n(Cc3ccccc3)c2=O)C1,4%
8,O=C(Cc1ccccc1)Nc1cccc2c1C(=O)N(c1ccccc1)C2=O,-14%
9,COc1cc(OC)cc(C(=O)Nc2cnc(N3CCCCC3)c(C)c2)c1,0%
10,CCOc1ccc(-c2cc(NC(=O)c3cc(-c4cccnc4)nc4ccccc34)on2)cc1OCC,94%
11,Cc1nc2cc(F)ccc2cc1C(=O)N1CCN(S(=O)(=O)c2ccc(Br)cc2)CC1,0%
12,CCOc1ccc(NC(=O)c2cnc(N(Cc3ccccc3)C(C)C)nc2N)cc1,-15%
13,Cn1c(=O)c2c(-c3ccc(Cl)cc3)n(-c3cccc4cccc(N)c34)cc2n(C)c1=O,91%
14,CC(C)c1cc(=O)n(Cc2ccccc2Cn2cnc(C(C)C)cc2=O)cn1,-3%
15,COc1ccc(-n2c(C)nn(Cc3ccccc3)c2=O)cc1,-11%
16,Oc1cc(-c2ccc(F)cc2)nn1-c1nc2ccccc2[nH]1,-9%
17,CCO[C@H]1C[C@H](NC(=O)Nc2ccc(F)c(C3CC3)c2)C1,2%
18,Cc1ccc(Cc2nc(N3CCCN(C(=O)c4ccc(C)cc4)CC3)c3cnn(-c4ccccc4)c3n2)cc1,3%
19,CC(NC(=O)N1CCCCC1)(C(F)(F)F)C(F)(F)F,7%
20,COc1cc(=O)c(C(=O)N2CCC(C(N)=O)CC2)nn1-c1ccc(F)c(F)c1,3%
21,CCC[C@]1(C)NC(=O)N(c2csc(-c3ccccc3)n2)C1=O,-3%
22,O=C(Nc1ccccc1)N1CCC[C@H]1c1ccncc1,-12%
23,COc1ccc(S(=O)(=O)Nc2c(C)nc3ncnn3c2O)cc1,-18%
24,COc1ccc(CC(=O)NCc2nnc3n2CCC3)cc1,12%
